Assay results published in PubChem BioAssay (NCATS).
Inconclusive results are not listed. Active and inactive are the calls of the source. Calls come from the whole dose curve; as a rule, active = well fitted curve in the direction sought with a large enough effect; inconclusive = small, poorly fitted or top-dose-only effect, or another doubt; inactive = no such curve, though single readings can be large; an effect the other way counts as inactive or inconclusive.

biological target: Cytochrome P450 3A4 (Homo sapiens) (UniProt P08684); test: qHTS Assay for Activators of Cytochrome P450 3A4 (AID 885); details: recombinant CYP3A4, Luciferin-PPXE luminescence, 60 min; series mostly up to 57.1 µM; activity change, positive = activation: at the top concentration; note: nearly all actives have a fitted effect of over 65% in size
Sequence (P08684 whole entry, looked up): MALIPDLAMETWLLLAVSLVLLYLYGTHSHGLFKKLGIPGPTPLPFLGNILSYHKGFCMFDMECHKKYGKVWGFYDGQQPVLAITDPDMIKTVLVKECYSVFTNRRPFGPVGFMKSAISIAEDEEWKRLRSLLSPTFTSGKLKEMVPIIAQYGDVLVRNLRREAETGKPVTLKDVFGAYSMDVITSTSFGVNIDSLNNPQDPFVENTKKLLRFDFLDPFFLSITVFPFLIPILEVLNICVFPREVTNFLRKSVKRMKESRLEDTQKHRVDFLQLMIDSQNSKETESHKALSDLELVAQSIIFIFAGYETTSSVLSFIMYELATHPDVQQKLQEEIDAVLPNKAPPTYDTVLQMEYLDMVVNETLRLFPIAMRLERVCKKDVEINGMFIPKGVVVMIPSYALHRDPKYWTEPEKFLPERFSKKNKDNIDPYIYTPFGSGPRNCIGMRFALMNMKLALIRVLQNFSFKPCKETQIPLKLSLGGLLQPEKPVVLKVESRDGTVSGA
Outline: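 Quantitative HTS format: compounds preincubated with 20nM human CYP3A4 and Luciferin-PPXE substrate at KM, reaction started by NADPH regeneration, stopped after 60 min, luciferase luminescence read 20 min later.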

SMILES	activity change, positive = activation
CC1(C)C(C(Cl)Cl)C2(Cl)C(Cl)C(Cl)C1(Cl)C2(Cl)Cl (stereo not given)	-86.4% (inactive)
COC(=O)[C@]1(C)CC[C@@]2(C)CC[C@@]3(C)C4=CC=C5C(=CC(=O)C(O)=C5C)[C@@]4(C)CC[C@@]3(C)C2C1 (stereo not given in full)	-47.9% (inactive)
Cc1cccc2c3c(ccc12)C1=C(C(=O)C3=O)C(C)CO1 (stereo not given)	-32.4% (inactive)
COc1c2c(c(CC=C(C)C)c3oc(=O)c(-c4ccc(O)cc4)c(O)c13)OC(C)(C)C=C2	-45.9% (inactive)
CCCCN(CC)c1c([N+](=O)[O-])cc(C(F)(F)F)cc1[N+](=O)[O-]	-47.9% (inactive)
OCC(O)Cc1ccc2c(c1)OCO2 (stereo not given)	-50% (inactive)
CCC1C(=O)OC[C@H]1Cc1cncn1C (stereo not given in full)	-68.1% (inactive)
N#Cc1c(Cl)c(Cl)c(Cl)c(C#N)c1Cl	-113% (inactive)
CNNC	-49.4% (inactive)
C=CCO[C@@H](Cn1ccnc1)c1ccc(Cl)cc1Cl	-85% [at 25.6 µM] (inactive)
COC(=O)/C(C)=C\CC12OC(C)(C)C3CC(C=C4C(=O)c5c(OC)c6c(c(CC=C(C)C)c5OC431)OC(C)(CCC=C(C)C)C=C6)C2=O (stereo not given)	-69.3% (inactive)
CN(CCC(N)CC(=O)NC1C=CC(n2ccc(N)nc2=O)OC1C(=O)O)C(=N)N (stereo not given)	-69.8% (inactive)
CC(=O)Oc1c2c(c(CC=C(C)C)c3c1C(=O)C1=CC4CC5C(C)(C)OC(C/C=C(\C)C(=O)O)(C4=O)[C@]15O3)OC(C)(CCC=C(C)C)C=C2 (stereo not given in full)	-94.7% (inactive)
CC[C@]1(O)CC(O[C@@H]2CC(N(C)C)C(O)C(C)O2)c2c(cc3c(c2O)C(=O)c2c(O)cccc2C3=O)C1C(=O)OC (stereo not given in full)	-90.7% (inactive)
COc1ccc(C2Oc3c(I)c(OC)cc(OC)c3CC2O)cc1OC (stereo not given)	-83.8% (inactive)

test system: not listed separately; test: Confirmation and Secondary Assay for Modulators of Hemoglobin Beta Chain Splicing at IVS2 654 locus (AID 910); details: HeLa EGFP-654 splicing reporter, GFP fluorescence, 48 h; series mostly up to 46.1 µM; activation (splicing correction): at the top concentration;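 note: HeLa cells stably carrying EGFP split by mutant beta-globin IVS2-654 intron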;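 note: potency is the fitted concentration of half-maximal effect; potency of activators that raise GFP signal by restoring correct splicing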; for activation (splicing correction): % of control where 0% means no effect
Outline: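 HeLa cells stably expressing EGFP interrupted by β-globin IVS2-654 intron, seeded overnight in Opti-MEM/2% FCS, then treated 2 days at 37 °C. Restored splicing read as total peak GFP intensity per well by laser scanning cytometry (488 nm excitation, 500–520 nm emission); 500 nM antisense PNA as control.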

SMILES	activation (splicing correction)	Potency
COC(=O)[C@]1(C)CC[C@@]2(C)CC[C@@]3(C)C4=CC=C5C(=CC(=O)C(O)=C5C)[C@@]4(C)CC[C@@]3(C)C2C1 (stereo not given in full)	-8.99% (inactive)	–
CC(=O)OC1C2CCC3C1(CC(O)[C@@]1(O)[C@@H](CC(O)C1(C)C)[C@]3(C)O)C[C@@]2(C)O (stereo not given in full)	0.331% (inactive)	–
CC1CC(C)C(=O)[C@H](C(O)CC2CC(=O)NC(=O)C2)C1 (stereo not given in full)	-6.07% (inactive)	–
C=CCN1CC[C@]23c4c5ccc(O)c4OC2C(=O)CC[C@]3(O)C1C5 (stereo not given in full)	-0.811% (inactive)	–
COc1ccc(C(=O)O)cc1OC	6.71% (inactive)	–
NC1C[C@H]1c1ccccc1 (stereo not given in full)	7.23% (inactive)	–
OCC(O)Cc1ccc2c(c1)OCO2 (stereo not given)	7.12% (inactive)	–
COc1ccc(CC2NC[C@H](O)[C@H]2OC(C)=O)cc1 (stereo not given in full)	-7.41% (inactive)	–
N#Cc1c(Cl)c(Cl)c(Cl)c(C#N)c1Cl	-9.99% (inactive)	–
CC[C@]1(O)CC(O[C@@H]2CC(N(C)C)C(O)C(C)O2)c2c(cc3c(c2O)C(=O)c2c(O)cccc2C3=O)C1C(=O)OC (stereo not given in full)	–	15.8 µM (active)

test system: not listed separately; test: Confirmation and Secondary Assay for Modulators of Hemoglobin Beta Chain Splicing at IVS2 705 locus (AID 930); details: HeLa EGFP-705 splicing reporter, GFP fluorescence, 48 h; series mostly up to 46.1 µM; activation: at the top concentration;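 note: HeLa cells stably expressing the EGFP-705 splicing reporter; GFP fluorescence per well restored by corrected splicing of the IVS2-705 intron in EGFP; % of control where 0% means no effect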
Outline: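 Stable HeLa line with EGFP disrupted by mutant beta-globin intron 2 (705). Overnight attachment, then 2 days of compound at 37C, 5% CO2. Signal: peak GFP intensity summed over objects 5-250 µm.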

SMILES	activation
COC(=O)[C@]1(C)CC[C@@]2(C)CC[C@@]3(C)C4=CC=C5C(=CC(=O)C(O)=C5C)[C@@]4(C)CC[C@@]3(C)C2C1 (stereo not given in full)	-0.412% (inactive)
CC1CC(C)C(=O)[C@H](C(O)CC2CC(=O)NC(=O)C2)C1 (stereo not given in full)	0.74% (inactive)
C[C@H]1O[C@H](O[C@H]2[C@H](O)[C@@H](O)[C@@H](O)[C@H](O)[C@@H]2O)[C@@H](N)C[C@@H]1NC(=N)C(=O)O	0.715% [at 38.3 µM] (inactive)
CC(=O)OCC1=C(C(=O)O)N2C(=O)C(NC(=O)CCCC(N)C(=O)O)C2SC1 (stereo not given)	0.739% (inactive)

biological target: Ubiquitin carboxyl-terminal hydrolase 1 (Homo sapiens) (UniProt O94782); test: Inhibitors of USP1/UAF1: Pilot qHTS (AID 504865); details: purified USP1/UAF1, Ub-rhodamine cleavage fluorescence; series mostly up to 114 µM; activity change, negative = inhibition: at the top concentration; note: nearly all actives have a fitted effect of over 35% in size; note: potency is the fitted concentration of half-maximal effect;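 for activity change, negative = inhibition: rhodamine fluorescence freed from ubiquitin-rhodamine substrate followed over time; top concentration of the series differs between compounds; % is set by controls: 0 for no effect and ±100 for the full control effect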
Sequence (O94782 whole entry, looked up): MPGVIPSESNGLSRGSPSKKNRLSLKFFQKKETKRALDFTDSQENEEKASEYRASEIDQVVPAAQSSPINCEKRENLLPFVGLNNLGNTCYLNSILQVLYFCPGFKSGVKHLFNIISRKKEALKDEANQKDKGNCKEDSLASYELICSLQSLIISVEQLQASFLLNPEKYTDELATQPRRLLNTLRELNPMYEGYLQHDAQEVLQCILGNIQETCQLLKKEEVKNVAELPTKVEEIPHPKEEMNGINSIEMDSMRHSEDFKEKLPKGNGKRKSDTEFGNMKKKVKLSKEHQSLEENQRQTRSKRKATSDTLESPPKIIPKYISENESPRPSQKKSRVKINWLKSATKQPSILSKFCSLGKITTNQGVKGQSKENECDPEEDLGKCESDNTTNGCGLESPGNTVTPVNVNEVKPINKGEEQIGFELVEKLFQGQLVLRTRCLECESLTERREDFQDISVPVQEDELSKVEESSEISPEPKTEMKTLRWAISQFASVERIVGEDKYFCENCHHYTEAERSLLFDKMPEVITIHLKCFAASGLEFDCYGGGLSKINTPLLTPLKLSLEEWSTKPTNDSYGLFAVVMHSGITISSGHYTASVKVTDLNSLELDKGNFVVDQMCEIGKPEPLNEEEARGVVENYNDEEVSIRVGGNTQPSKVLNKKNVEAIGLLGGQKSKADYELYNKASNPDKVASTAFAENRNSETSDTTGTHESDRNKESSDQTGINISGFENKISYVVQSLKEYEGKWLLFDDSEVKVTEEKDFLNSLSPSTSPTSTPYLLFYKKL
Outline: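 In 50mM HEPES pH 7.8 containing 0.5mM EDTA, 1mM TCEP, 0.1 mg/ml BSA and 0.01% Tween-20, 1nM USP1/UAF1 is exposed to compound for 15 min, then Ub-Rho (150nM final) is added and fluorescence is read over time.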

SMILES	activity change, negative = inhibition	Potency
CC1(C)C(C(Cl)Cl)C2(Cl)C(Cl)C(Cl)C1(Cl)C2(Cl)Cl (stereo not given)	-14.3% (inactive)	–
COC(=O)[C@]1(C)CC[C@@]2(C)CC[C@@]3(C)C4=CC=C5C(=CC(=O)C(O)=C5C)[C@@]4(C)CC[C@@]3(C)C2C1 (stereo not given in full)	–	44.7 µM (active)
CC(=O)OC1C2CCC3C1(CC(O)[C@@]1(O)[C@@H](CC(O)C1(C)C)[C@]3(C)O)C[C@@]2(C)O (stereo not given in full)	-5.32% [at 54.9 µM] (inactive)	–
CC[C@]1([C@H]2O[C@@H]([C@@H]3O[C@](O)(CO)[C@@H](C)C[C@H]3C)C[C@H]2C)CC[C@@H]([C@]2(C)CC[C@@]3(C[C@@H](O)[C@@H](C)[C@@H]([C@H](C)[C@H](OC)[C@H](C)C(=O)O)O3)O2)O1	-1.92% (inactive)	–
Cc1cccc2c3c(ccc12)C1=C(C(=O)C3=O)C(C)CO1 (stereo not given)	–	50.1 µM (active)
CSc1nc(NC(C)C)nc(NC(C)C)n1	-5.96% (inactive)	–
NCC(N)C(=O)c1ccccc1 (stereo not given)	-13% (inactive)	–
CC1CC(C)C(=O)[C@H](C(O)CC2CC(=O)NC(=O)C2)C1 (stereo not given in full)	-6.84% (inactive)	–
C=CCN1CC[C@]23c4c5ccc(O)c4OC2C(=O)CC[C@]3(O)C1C5 (stereo not given in full)	-11.6% (inactive)	–
CN1[C@H]2CC(OC(=O)[C@H](CO)c3ccccc3)C[C@H]1[C@H]1O[C@H]12 (stereo not given in full)	1.94% (inactive)	–
COc1c2c(c(CC=C(C)C)c3oc(=O)c(-c4ccc(O)cc4)c(O)c13)OC(C)(C)C=C2	–	79.4 µM (active)
C[C@H]1O[C@H](O[C@H]2[C@H](O)[C@@H](O)[C@@H](O)[C@H](O)[C@@H]2O)[C@@H](N)C[C@@H]1NC(=N)C(=O)O	-6.47% (inactive)	–
CCC1C2CC3C4N(C)c5ccccc5[C@]45CC(C2C5O)N3C1O (stereo not given in full)	-13.5% (inactive)	–
COc1ccc(C(=O)O)cc1OC	-2.61% (inactive)	–
NC1C[C@H]1c1ccccc1 (stereo not given in full)	-7.62% (inactive)	–
CCCCN(CC)c1c([N+](=O)[O-])cc(C(F)(F)F)cc1[N+](=O)[O-]	-6.84% (inactive)	–
OCC(O)Cc1ccc2c(c1)OCO2 (stereo not given)	-7.11% (inactive)	–
CCC1C(=O)OC[C@H]1Cc1cncn1C (stereo not given in full)	-7.37% (inactive)	–

SMILES	activity change, negative = inhibition	Potency
COc1ccc(CC2NC[C@H](O)[C@H]2OC(C)=O)cc1 (stereo not given in full)	-7.05% (inactive)	–
CNC1=CN(O)C(c2ccccc2)=c2cc(Cl)ccc2=N1	0.974% (inactive)	–
N#Cc1c(Cl)c(Cl)c(Cl)c(C#N)c1Cl	–	10 µM (active)
CNNC	-12.1% (inactive)	–
CN(C)C1C(=O)C(C(N)=O)=C(O)[C@@]2(O)C(=O)C3=C(O)c4c(O)cccc4[C@@](C)(O)C3CC12 (stereo not given in full)	-98.6% (inactive)	–
CC(=O)OCC1=C(C(=O)O)N2C(=O)C(NC(=O)CCCC(N)C(=O)O)C2SC1 (stereo not given)	-11.3% (inactive)	–
C=CCO[C@@H](Cn1ccnc1)c1ccc(Cl)cc1Cl	6.71% [at 54.9 µM] (inactive)	–
CC(CO)NC(=O)C1C=C2c3cccc4[nH]cc(c34)C[C@H]2N(C)C1 (stereo not given in full)	-11.4% (inactive)	–
O=C1CC[C@]2(O)C3Cc4ccc(O)c5c4C2(CCN3CC2CC2)C1O5 (stereo not given in full)	-10.8% (inactive)	–
COC(=O)/C(C)=C\CC12OC(C)(C)C3CC(C=C4C(=O)c5c(OC)c6c(c(CC=C(C)C)c5OC431)OC(C)(CCC=C(C)C)C=C6)C2=O (stereo not given)	–	39.8 µM (active)
CN(CCC(N)CC(=O)NC1C=CC(n2ccc(N)nc2=O)OC1C(=O)O)C(=N)N (stereo not given)	-5.43% (inactive)	–
CC(C)=O	1.97% (inactive)	–
OCC1OC(n2cnc3cc(Cl)c(Cl)cc32)C(O)C1O (stereo not given)	3.97% (inactive)	–
C[C@@]12C=CC(=O)C=C1CCC1C2CC[C@]2(C)C(=O)CCC12 (stereo not given in full)	-13.2% (inactive)	–
CC(=O)Oc1c2c(c(CC=C(C)C)c3c1C(=O)C1=CC4CC5C(C)(C)OC(C/C=C(\C)C(=O)O)(C4=O)[C@]15O3)OC(C)(CCC=C(C)C)C=C2 (stereo not given in full)	–	12.6 µM (active)
CC[C@]1(O)CC(O[C@@H]2CC(N(C)C)C(O)C(C)O2)c2c(cc3c(c2O)C(=O)c2c(O)cccc2C3=O)C1C(=O)OC (stereo not given in full)	–	56.2 µM (active)
COc1ccc(C2Oc3c(I)c(OC)cc(OC)c3CC2O)cc1OC (stereo not given)	-7.08% (inactive)	–
O=C1C=C2C(=CCOC2O)O1 (stereo not given)	–	50.1 µM (active)
